Screening data as filed in PubChem.
RT RNaseH block – HIV-1 RT RNase H inhibitors, primary screen, biochemical, fluorescence; actives 1.9% (n = 65,000); inhibition, % at 10 µM; RT-RNase H RNA/DNA duplex cleavage; in the data active = inhibition above about 50%
RmlCD inh mix – RmlC and RmlD coupled enzyme inhibitors, primary screen, biochemical, 384-well, compound mixtures, retest; RmlC/RmlD coupled enzyme inhibition, 384-well mixture HTS; inhibition, % at 5.5 µM; actives 0.39% (n = 110,000); AID 1532, 2009; in the data active = inhibition above about 30%, passing the limit was not always enough; inconclusive = no clear call, values can overlap the other calls
Starred values were filed as active, the others as inactive; ? = inconclusive; · = not tested or not shown. The full list was thinned out, with hits kept by preference.

SMILES | RT RNaseH block | RmlCD inh mix
O=C(Nc1ccc2oc(-c3ccncc3)nc2c1)c1cccs1 | -3 | 0
CCOC(=O)c1c(N)sc2c1CCSC2 | · | -19
N/C(=N\OC(=O)C(c1ccccc1)c1ccccc1)c1cccnc1 | · | -13
COc1cccc(/C=N/N2C(=O)NC3(CCCCC3)C2=O)c1O | · | 4
COc1ccc(-c2cn3cccnc3n2)cc1NC(=O)c1ccc(Br)o1 | -27 | 22
CCOC(=O)NCc1ccc(S(=O)(=O)Nc2ccc(C)cc2)cc1 | · | -16
CC(C)CN(CC(C)C)S(=O)(=O)N1CCC(C(=O)NCCN2CCOCC2)CC1 | 3 | -13
O=C(c1ccc2nc(-c3ccco3)c(-c3ccco3)nc2c1)N1CCN(c2ccccc2)CC1 | 76* | -4
Cc1cc(C(=O)Nc2sc3c(c2C#N)CCC3)no1 | 22 | 11
O=C(COC(=O)C1COc2ccccc2O1)NC(=O)NC1CCCC1 (stereo not drawn) | -2 | 4
CCCOc1ccc(N2C(=O)CC(N(O)c3ccccc3)C2=O)cc1 (stereo not drawn) | -11 | 10
O=c1c2ccccc2sn1-c1ccc(S(=O)(=O)N2CCCCC2)cc1 | 95* | 12
CCOc1ccc(NCCC#N)cc1 | · | 2
CCCCCC1CCC(c2ccc(C(N)=O)cc2)CC1 (stereo not drawn) | · | -5
O=C(NCc1ccccc1)C1=C[C@H](c2coc3ccccc3c2=O)C[C@H](OCc2ccc(CO)cc2)O1 | · | 4
c1cc2nncn2nc1N1CCCC1 | -1 | -6
Fc1ccc(C(CCCn2nnc(-c3cccnc3)n2)c2ccc(F)cc2)cc1 | · | -4
CCOC(=O)c1sc2nc(C(C)C)c3c(c2c1N)CC(C)(C)OC3 | · | 19
Cc1nc2ccc(C(=O)O)cc2c2c1CC(C)S2 (stereo not drawn) | 63* | -1
Cc1cn(S(=O)(=O)c2ccc(Br)cc2)cn1 | · | -6
CC(=O)Nc1c(C(=O)O)oc2ccc(Cl)cc12 | 2 | ·
COCCOC(=O)c1c(C)nc(SCC(=O)Nc2ccc(OC)cc2)c(C#N)c1-c1ccco1 | -2 | 25
CCOc1ccccc1-n1c(COc2ccccc2)nnc1SCC(N)=O | -36 | -8
O=C(NCc1ccco1)C1CCN(S(=O)(=O)N2CCOCC2)CC1 | 4 | 1
O=C(N1CCCCCC1)N1CCN(S(=O)(=O)N2CCOCC2)CC1 | -9 | 7
SMILES | RT RNaseH block | RmlCD inh mix
O=C(C1=C[C@H](c2ccc(Br)cc2)C[C@H](OCCCCO)O1)N1CCOCC1 | · | 3
CC1CN(S(=O)(=O)c2cccc(C(=O)OCc3cc(=O)oc4cc(O)ccc34)c2)CC(C)O1 (stereo not drawn) | -11 | 82*
Cc1ccc(NC2=NCC(=O)N2CCc2ccccc2)cc1C | · | 2
COc1cccc2cc3c(=O)n(-c4ccccc4)nc-3oc12 | 53* | -22
CCOC(=O)c1c(C)n(C)c2ccc(OC)c(NC(=O)CN3CCCCC3)c12 | -4 | ·
COC(=O)c1sccc1NC(=O)c1ccc(Br)o1 | -32 | -2
O=C(NC(=O)c1ccccc1)OCC(F)(F)F | 7 | 5
COc1ccc2nc3oc(C(=O)N4CCN(c5cccc(Cl)c5)CC4)cc3cc2c1 | -20 | 5
CCC1CCc2c(sc(NC(=O)c3ccco3)c2C(N)=O)C1 (stereo not drawn) | · | -3
N#Cc1ccc(N2CCN(C(=O)c3cccc(F)c3)CC2)c(F)c1 | -25 | -10
Cc1cc(NC(=O)Nc2cccs2)no1 | -18 | -1
CCCCn1c(SCC(=O)Nc2cc(NC(=O)c3ccco3)ccc2C)nc2ccccc2c1=O | 55* | 8
COc1ccc(F)cc1CN1CCN(c2cc(C)nc3c4c(C)cc(C)nc4nn23)CC1 | -1 | 50*
C=CCn1c(Cc2nc3ccc(Cl)cc3[nH]2)n[nH]c1=S | 58* | 12
COc1cc2[nH]c(=O)n(CCC(=O)N3CC=C(c4ccccc4)CC3)c(=O)c2cc1OC | · | -14
Cc1cccc2cc(C#N)c(NCCNC(=S)NCCCN3CCOCC3)nc12 | · | 7
Cc1ccc(C(=O)Nc2nc(-c3cccnc3)cs2)o1 | · | -10
COc1nc(-c2ccc(Cl)cc2)ccc1-c1noc(-c2ccco2)n1 | 50* | -9
Cc1nc2c(c(=O)n1Cc1ccccc1Cl)c1nc3ccccc3nc1n2Cc1ccco1 | 38 | ·
CC(C)C1S/C(=N/N=C/c2ccco2)NC1=O (stereo not drawn) | · | -7
COc1cccc2cc(-c3nnc(SCC(=O)Nc4cc(C(F)(F)F)ccc4Cl)n3N)oc12 | 64* | 1
COCC(=O)N(C)c1nnc(-c2ccc([N+](=O)[O-])cc2)s1 | · | 10
C=CCn1c(=O)[nH]c2cc(C(=O)N3CCN(c4ccc(C(C)=O)cc4)CC3)ccc2c1=O | 35 | ·
CC(C)[C@@]1(NC(=O)[C@@H]2C=C3c4cccc5[nH]cc(c45)C[C@H]3N(C)C2)O[C@@]2(O)[C@@H]3CCCN3C(=O)[C@H](Cc3ccccc3)N2C1=O | 55* | ·
Cc1cccc(CSc2nnc(-c3ccccn3)n2N)c1 | 52* | -10
SMILES | RT RNaseH block | RmlCD inh mix
CC1(C)N=C(c2cccs2)C(C)(C)N1O | · | -1
c1ccc(Cc2nnc3sc(C4COc5ccccc5O4)nn23)cc1 (stereo not drawn) | 70* | -5
CC1(C)Cc2c(C#N)c(N3CCN(C(=O)c4ccccc4)CC3)nc(-c3ccco3)c2CS1 | 56* | -25
C=CCn1c(SCC(=O)Nc2ccccc2OC)nnc1-c1ccco1 | 7 | 30
COCCNc1cc(C)c(C#N)c2nc3ccccc3n12 | -7 | 36*
Cc1cc(NC(=O)CSc2nc(C(C)C)nc3sc(C)c(C)c23)no1 | -2 | 4
O=C(N[C@@H](Cc1ccc(O)cc1)C(=O)O)c1ccc(C(F)(F)F)cc1 | · | 7
Cc1cc(C)nc(NS(=O)(=O)c2ccc(Br)s2)c1 | -30 | 5
O=C(O)CCCCC1CCSS1 (stereo not drawn) | · | 73*
CC1(C)Cc2c(C#N)c(N)sc(=S)c2CS1 | 62* | ?
COc1ccc(Cc2nn3c(-c4cc(OC)c(OC)c(OC)c4)nnc3s2)cc1 | 54* | -49
C=CCc1c(O)nc(SCC(=O)c2ccccc2)[nH]c1=O | · | 13
S=P(c1ccc(N2CCOCC2)cc1N1CCOCC1)(N1CCOCC1)N1CCOCC1 | 88* | ·
COc1ccc(C(c2nnnn2C(C)(C)C)N2CCN(c3nc4ccccc4s3)CC2)cc1 (stereo not drawn) | -4 | 51
Cc1ccsc1C1NC(=O)c2c(sc3c2CCCC3)N1 (stereo not drawn) | 58* | -1
Cc1cccc(C(=O)N(C)c2nnc(-c3ccncc3)s2)c1 | -1 | 10
Cc1cc(NC(=O)CSc2ncnc3sc4c(c23)CCC(C)C4)no1 (stereo not drawn) | 84* | ·
CCOC(=O)c1nn(-c2ccc(OC)cc2)c(=O)c2c(N)scc12 | 75* | 10
CCOC(=O)c1c(C)oc2c1c(C(c1cccnc1)N1CCN(C)CC1)c(O)c1ccccc12 (stereo not drawn) | 60* | ·
CCc1nnc(NC(=O)CSc2ncnc3scc(-c4ccc(C)cc4)c23)s1 | · | -10
O=C(NCCN1CCCCC1)c1ccc(=O)oc1 | -5 | 48*
Cc1c(N(C)C)nc2ccccc2c1N | 3 | 12
COCCN1Cc2cccc(C(=O)Nc3c(C)cccc3C)c2C1=O | 58* | -21
CCOc1cc(-c2cc(-c3ccc(C)cc3)nc(N)c2C#N)ccc1O | · | 30*
COc1cccc(OCc2nc3c4cnn(-c5ccccc5)c4ncn3n2)c1 | 49 | 3
